About 83,000 compounds went through this panel and 20% of them were active in at least one assay; those are over-represented in the sample as a whole.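 Assay: single dose, 48 h. Readout: percent growth (0 = no net growth; negative = cell death). Active: <10.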 A number with no mark means an inactive call. Active and inactive are the calls of the source.

This assay deals with MDA-MB-468 breast. In words: NCI-60 one-dose screen, 48 h (100 = growth as untreated, 0 = no growth, -100 = all killed). As to conditions: 10 µM unless noted.
As for `CN(C)CCN(Cc1ccccc1)c1ccc2ccccc2n1`, the growth was 92.6%.

Regarding `Clc1ccc2c(NCCCn3ccnc3)c3oc4ccccc4c3nc2c1`, the growth is 39.7%. As to `CCN(CC)CCOc1ccc(/C(=C(\C)c2ccc(Cl)cc2)c2ccc(Cl)cc2)cc1`, the growth is 70.6%.

`CCn1cc(C2=C(c3cn(C)c4ncccc34)C(=O)NC2=O)c2cccnc21`: the growth is 37.2%. For `Fc1ccc(-c2cc3nc(C(Cl)Cl)nc(-c4cccs4)n3n2)cc1`, the growth was -46.8% (active). For the compound `NS(=O)(=O)c1ccc(Nc2nc(SCC(=O)c3ccc(Cl)cc3)nc3c2CCCC3)cc1`, the growth is 57.9%. To `O=S(=O)(Nc1ccc(Br)cc1)c1ccc(-c2cnc(C3CC3)o2)cc1` belongs -12.4% (active); to `CN(C)CCCN=c1cc2c(=O)n(CCCN(C)C)c(=O)c3c(NCCCN(C)C)cc4c(O)n(CCCN(C)C)c(=O)c1c4c3-2`, -53.2% (active). For the compound `C#CCC#CCN1CCC[C@H]1C(=O)NCC(=O)OC`, the growth was 99.1%.

Take `CCCCCCCCCCCC(=O)NC(C)(C)C(=O)N1CCCC1C(=O)NC(C)(C)C(=O)NC(C)(C)C(=O)N1CCCC1C(=O)NC(C)(C)C(=O)NC(C)(C)C(=O)N1CCCC1C(=O)NC(C)C(=O)NCCC(=O)NC(C)C(=O)NC(C)(C)C(=O)NC(C)(C)C(=O)NC(C)(C)C(=O)NCCC(=O)NC(C)(C)C(=O)NC(C)(C)C(=O)NC(C)(C)C(=O)NC(C)C(=O)NCCC(=O)O` (stereo not given): the growth is -88.5% (active). Regarding `CC1=C(SCC(=O)OCCCCCC(C)C)C(=O)c2ccccc2C1=O`, the growth was 65.5%. In the case of `CC(C)CCN(CCCNc1c2c(nc3cc(Cl)ccc13)CCCC2)CCC(C)C` it was 22.6%. To `CC(C)(C)OC(=O)N1CCc2c(sc3ncnc(N/N=C/c4cccc5ccccc45)c23)C1` belongs 5.85% (active). As to `Cc1ccc(S(=O)(=O)c2nc(-c3ccccc3)oc2S(C)(=O)=O)cc1`, the growth was -59.3% (active).

Consider `O=C1Nc2ccccc2/C1=N\c1nnc(-c2ccccc2)o1`, for which the growth is 69.6%.

Turning to `CCCCCCC(C)c1ccccc1O` (stereo not given) (tested in a mixture with another compound), the growth is 124%. To `COc1cc([C@@H]2c3cc4c(cc3C(Br)[C@H]3COC(=O)[C@H]23)OCO4)cc(OC)c1OC` (stereo not given in full) belongs -49.3% (active).

`Cc1onc2c(-c3ccccc3)n[nH]c(=O)c12`: the growth was 98.3%.

Turning to `O=c1oc2ccc(Br)cc2c(=O)n1-c1ccc(F)cc1F`, the growth is -2.96% (active). To `CCNCCNc1cc(-c2cccc(C(F)(F)F)c2)c(C#N)c2nc3ccccc3n12` belongs -84.3% (active); to `CC1=C/C(O)CC(=O)Cc2nc(co2)C(=O)N2CCC=C2C(=O)OC(C(C)C)C(C)/C=C\C(=O)NC/C=C\1` (stereo not given), 54.5%; to `N#CN1CC[C@H](C(=O)Nc2ncc(-c3ccncc3)s2)C1`, -35.7% (active). In the case of `COc1ccc(-c2nc3cccc(O)c3c(=O)n2Cc2ccccc2)cc1COc1ccc(NC(C)=O)cc1` it was 71.9% [3 µM]; in that of `C=C(C)[C@@H]1CCC[C@]2(C(=O)O)CC[C@]3(C)[C@@H](CC[C@@H]4[C@@]5(C)C/C(=C/c6ccncc6)C(=O)C(C)(C)[C@@H]5CC[C@]43C)[C@@H]12`, 16.6%. For `NCCCNc1nc2ccccc2c2c(=O)c3cc(Cl)ccc3sc12`, the growth was -19.1% (active).

Values taken from PubChem BioAssay (NCI).
